In one experiment the target is Albumin (Bos taurus) (UniProt P02769). Description: compounds binding labelled BSA control protein – biochemical, small-molecule microarray, Alexa647 label, 635/667 nm fluorescence, artefact control for SMM control protein annotation, profiling panel (AID 1118).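 Also: score merges 667 nm emission intensity and signal-to-noise per printed compound spot.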 The note with it: BSA-A647 binding, fluorescence 635 nm, higher = more signal.
Experiment [1] is described as follows: probe aXIP binding to arrayed compounds – biochemical, NeuroSMM set, 635/667 nm fluorescence, primary screen (AID 1119).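 Also: probe is the protein aXip251-270 applied at 1 µg/mL to compound-printed slides; binding of probe to printed compounds measured as 667 nm fluorescence plus signal to noise.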 The note with it: small-molecule microarray, higher = more signal, called active from +8 up or from −8 down.
A short description of experiment [2]: probe aNOTCH3 binding on compound microarray – biochemical, small-molecule microarray, 635/667 nm fluorescence, primary screen (AID 1120).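 Also: probe is a biotin-tagged antibody raised against NOTCH3 rather than NOTCH3 protein; score merges spot fluorescence near 667 nm with spot signal to noise.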 The note with it: higher = more signal.
Experiment [3] in a line: probe aNOTCH2 binding on compound microarray – biochemical, small-molecule microarray, 635/667 nm fluorescence, primary screen (AID 1121).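 Also: score merges feature fluorescence read at 667 nm with its signal to noise.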 The note with it: higher = more signal.
Experiment [4] has as its target Carbonic anhydrase 2 (Homo sapiens) (UniProt P00918). In words: compounds binding carbonic anhydrase 2 – biochemical, small-molecule microarray, Alexa647-labelled CAII, profiling panel (AID 1122). The note with it: CAII-A647 binding fluorescence, higher = more signal.
The nature of experiment [5]: COS7 lysate on small-molecule microarray, probe aHis, 635 nm (AID 1123).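 Also: z-score combines 667nm fluorescence intensity with signal-to-noise per printed compound spot.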 The note with it: COS7 cell lysate, fluorescence, higher = more signal.
Experiment [6] is described as follows: probe aLAP1 signal on lysate-treated microarray – cell lysate, small-molecule microarray, COS7 lysate, primary screen (AID 1124).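 Also: lysate comes from COS7 cells expressing LAP1 and is applied at 0.3 µg/mL; score merges spot fluorescence near 667 nm with signal-to-noise over triplicate slides.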 The note with it: probe aLAP1, fluorescence, higher = more signal.
In another experiment the test system is Sam68 (KHDRBS1). In words: compounds binding KHDRBS1 protein – biochemical, small-molecule microarray, 635 nm fluorescence, primary screen (AID 1125).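 Also: score merges 667 nm channel intensity with signal to noise over triplicate slides.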 The note with it: higher = more signal.
Experiment [7] has as its system Chordin-like protein 2 (CHRDL2). In words: compounds binding chordin-like 2 – biochemical, small-molecule microarray, 635 nm fluorescence, primary screen (AID 1126).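 Also: printed compound slides probed with Chrdl2 protein at 4 µg/mL for 1 h at 4 C; score merges 667 nm emission intensity with signal to noise over three replicate slides.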 The note with it: fluorescence 635 nm, higher = more signal.
The target of experiment [8] is Concanavalin-A (Canavalia ensiformis) (UniProt P02866). Description: compounds binding concanavalin A lectin – biochemical, small-molecule microarray, Alexa647 label, 635 nm, artefact control for SMM control protein annotation, primary screen (AID 1127).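 Also: z combines 667 nm emission intensity with signal-to-noise across three replicate slides.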 The note with it: ConA-A647 binding fluorescence, higher = more signal.
Chain of Concanavalin-A (Canavalia ensiformis) (P02866 whole entry, looked up): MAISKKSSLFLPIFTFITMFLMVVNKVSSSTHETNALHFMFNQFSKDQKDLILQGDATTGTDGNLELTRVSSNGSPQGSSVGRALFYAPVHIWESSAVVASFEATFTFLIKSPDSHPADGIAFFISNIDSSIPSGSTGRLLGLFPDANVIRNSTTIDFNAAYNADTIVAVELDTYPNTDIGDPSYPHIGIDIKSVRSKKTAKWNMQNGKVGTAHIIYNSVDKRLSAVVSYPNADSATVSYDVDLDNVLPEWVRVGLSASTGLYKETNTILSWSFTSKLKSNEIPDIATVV
The nature of experiment [9]: compounds binding Alexa647 anti-His antibody – biochemical, small-molecule microarray, 635 nm fluorescence, artefact control for SMM control protein annotation, primary screen (AID 1128).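 Also: score merges feature fluorescence with signal-to-noise for each printed compound spot.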 The note with it: higher = more signal.
In experiment [10] the test system is Human papillomavirus type 1a E7 protein (residues 1-88). In words: HPV1a E7 small-molecule binders, primary screen, biochemical, small-molecule microarray, residues 1-88, 635 nm (AID 1129). The note with it: small-molecule microarray binding, fluorescence 635 nm; higher = more signal.
The target in experiment [11] is Focal adhesion kinase 1 (Homo sapiens) (UniProt Q05397). Description: PTK2 protein binding on printed compound slides – biochemical, small-molecule microarray, 635/667 nm fluorescence, BSA, DTT, primary screen (AID 1130).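 Also: composite of spot emission at 667 nm and signal to noise over triplicate slides.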 The note with it: 635 nm fluorescence, higher = more signal.
Chain of Focal adhesion kinase 1 (Homo sapiens) (Q05397 whole entry, looked up): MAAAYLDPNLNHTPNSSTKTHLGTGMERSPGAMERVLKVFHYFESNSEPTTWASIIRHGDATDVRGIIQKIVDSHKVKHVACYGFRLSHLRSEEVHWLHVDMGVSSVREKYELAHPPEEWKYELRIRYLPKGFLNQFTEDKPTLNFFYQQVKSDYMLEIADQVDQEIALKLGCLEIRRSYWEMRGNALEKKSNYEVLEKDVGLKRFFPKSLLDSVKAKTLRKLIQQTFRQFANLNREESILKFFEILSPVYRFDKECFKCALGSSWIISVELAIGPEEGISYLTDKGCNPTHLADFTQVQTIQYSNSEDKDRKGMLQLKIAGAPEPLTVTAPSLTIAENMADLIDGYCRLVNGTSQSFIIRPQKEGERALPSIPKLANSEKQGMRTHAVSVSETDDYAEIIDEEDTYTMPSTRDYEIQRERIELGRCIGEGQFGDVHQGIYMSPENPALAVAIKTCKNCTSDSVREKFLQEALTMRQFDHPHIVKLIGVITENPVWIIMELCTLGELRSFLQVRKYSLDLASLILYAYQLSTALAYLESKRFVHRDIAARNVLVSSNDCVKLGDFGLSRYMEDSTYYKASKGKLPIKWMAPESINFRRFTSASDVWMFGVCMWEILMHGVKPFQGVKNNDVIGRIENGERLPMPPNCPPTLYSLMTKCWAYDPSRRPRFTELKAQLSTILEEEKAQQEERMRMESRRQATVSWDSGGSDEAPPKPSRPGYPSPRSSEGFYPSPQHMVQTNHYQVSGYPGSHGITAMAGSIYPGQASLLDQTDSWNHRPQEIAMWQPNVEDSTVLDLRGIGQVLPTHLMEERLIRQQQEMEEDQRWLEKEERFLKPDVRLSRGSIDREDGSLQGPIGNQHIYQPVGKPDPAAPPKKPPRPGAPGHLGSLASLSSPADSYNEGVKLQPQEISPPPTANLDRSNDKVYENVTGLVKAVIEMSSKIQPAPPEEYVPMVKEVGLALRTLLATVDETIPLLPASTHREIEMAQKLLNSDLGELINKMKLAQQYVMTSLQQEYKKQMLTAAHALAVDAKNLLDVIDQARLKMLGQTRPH
In experiment [12] the test system is Fibrinogen (Alexa647-labelled). In words: Alexa647-fibrinogen binding to printed small molecules – biochemical, small-molecule microarray, 635/667 nm fluorescence, artefact control for SMM control-protein annotation, profiling panel (AID 1131).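 Also: z-score merges 667 nm fluorescence with per-spot signal-to-noise over triplicate slides.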 The note with it: fibrinogen-A647 binding fluorescence, higher = more signal.
For experiment [13], the target named is Follistatin (Homo sapiens) (UniProt P19883). In words: FST protein binding to printed compounds – biochemical, small-molecule microarray, 635/667 nm fluorescence, primary screen (AID 1132). The note with it: 635 nm fluorescence, higher = more signal.
Chain of Follistatin (Homo sapiens) (P19883 whole entry, looked up): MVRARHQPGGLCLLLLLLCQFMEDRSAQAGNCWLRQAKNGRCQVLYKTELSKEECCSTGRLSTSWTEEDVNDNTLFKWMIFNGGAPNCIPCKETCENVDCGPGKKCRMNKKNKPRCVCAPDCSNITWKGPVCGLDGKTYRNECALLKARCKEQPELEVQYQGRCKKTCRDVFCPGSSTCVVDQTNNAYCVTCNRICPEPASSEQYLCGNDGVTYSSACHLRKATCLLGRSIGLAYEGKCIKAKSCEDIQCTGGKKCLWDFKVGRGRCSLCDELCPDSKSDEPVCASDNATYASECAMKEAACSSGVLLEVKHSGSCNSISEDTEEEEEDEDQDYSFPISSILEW
Experiment [14] deals with Fibroblast growth factor 2 (Homo sapiens) (UniProt P09038). In words: basic fibroblast growth factor binding to printed compounds – biochemical, small-molecule microarray, 635/667 nm fluorescence, primary screen (AID 1133). The note with it: FGF2, fluorescence 635/667, higher = more signal.
Chain of Fibroblast growth factor 2 (Homo sapiens) (P09038 whole entry, looked up): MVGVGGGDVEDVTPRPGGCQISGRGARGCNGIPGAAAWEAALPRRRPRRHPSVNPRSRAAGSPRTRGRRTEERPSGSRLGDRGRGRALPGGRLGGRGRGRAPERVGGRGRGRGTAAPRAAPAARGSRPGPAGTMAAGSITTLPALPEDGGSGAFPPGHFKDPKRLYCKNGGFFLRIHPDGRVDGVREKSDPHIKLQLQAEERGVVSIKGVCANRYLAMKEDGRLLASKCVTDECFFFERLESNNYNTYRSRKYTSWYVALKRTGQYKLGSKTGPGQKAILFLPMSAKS
Experiment [15] in a line: JC-1 mitochondrial potential readout, lung cancer cells – cell-based, A549, JC-1 fluorescence, basal, 24 h, 100 nL, profiling panel (AID 1138).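 Also: A549 lung adenocarcinoma cells under basal conditions with no added stimulus; test concentration not given here.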 The note with it: higher = more signal.
For a further experiment, the system named is Lefty1. Description: Lefty1 protein binding to printed compounds – biochemical, small-molecule microarray, 635/667 nm fluorescence, primary screen (AID 1139). The note with it: fluorescence 635/667, higher = more signal.
The subject of experiment [16] is wheat germ agglutinin (Triticum aestivum), Alexa647-labelled. In words: Alexa647-WGA lectin binding to printed small molecules – biochemical, small-molecule microarray, 635/667 nm fluorescence, artefact control for SMM control-protein annotation, profiling panel (AID 1140).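 Also: score merges 667 nm feature emission with signal to noise over triplicate slides.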 The note with it: WGA-A647 binding, 635 nm fluorescence, higher = more signal.
Experiment [17] has as its target Luciferin 4-monooxygenase (Photinus pyralis) (UniProt P08659). In words: inhibition of purified Photinus pyralis luciferase – biochemical, luminescence, purified enzyme, 2006 set, primary screen (AID 1141).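 Also: cell-free assay with purified firefly luciferase at 100 ng per well in PBS; test concentration not given here.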 The note with it: purified firefly luciferase, SteadyGlo luminescence, 30 min; higher = more signal, called active from +8 up or from −8 down.

Calls of active or inactive are those of the source.

Chain of Luciferin 4-monooxygenase (Photinus pyralis) (P08659 whole entry, looked up): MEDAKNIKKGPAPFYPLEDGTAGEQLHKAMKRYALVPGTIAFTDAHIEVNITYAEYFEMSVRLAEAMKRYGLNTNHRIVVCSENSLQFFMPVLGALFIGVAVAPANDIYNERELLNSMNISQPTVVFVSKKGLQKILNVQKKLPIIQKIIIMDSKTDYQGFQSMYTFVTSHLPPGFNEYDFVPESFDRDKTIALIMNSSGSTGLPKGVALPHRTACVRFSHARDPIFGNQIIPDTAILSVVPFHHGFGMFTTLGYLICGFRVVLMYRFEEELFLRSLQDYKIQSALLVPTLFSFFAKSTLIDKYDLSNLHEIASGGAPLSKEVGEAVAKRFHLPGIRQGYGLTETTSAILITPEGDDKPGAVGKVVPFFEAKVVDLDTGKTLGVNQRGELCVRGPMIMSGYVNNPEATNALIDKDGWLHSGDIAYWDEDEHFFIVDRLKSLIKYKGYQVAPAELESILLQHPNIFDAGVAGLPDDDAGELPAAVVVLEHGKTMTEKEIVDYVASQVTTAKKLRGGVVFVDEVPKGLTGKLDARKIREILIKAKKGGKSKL
Chain of Albumin (Bos taurus) (P02769 whole entry, looked up): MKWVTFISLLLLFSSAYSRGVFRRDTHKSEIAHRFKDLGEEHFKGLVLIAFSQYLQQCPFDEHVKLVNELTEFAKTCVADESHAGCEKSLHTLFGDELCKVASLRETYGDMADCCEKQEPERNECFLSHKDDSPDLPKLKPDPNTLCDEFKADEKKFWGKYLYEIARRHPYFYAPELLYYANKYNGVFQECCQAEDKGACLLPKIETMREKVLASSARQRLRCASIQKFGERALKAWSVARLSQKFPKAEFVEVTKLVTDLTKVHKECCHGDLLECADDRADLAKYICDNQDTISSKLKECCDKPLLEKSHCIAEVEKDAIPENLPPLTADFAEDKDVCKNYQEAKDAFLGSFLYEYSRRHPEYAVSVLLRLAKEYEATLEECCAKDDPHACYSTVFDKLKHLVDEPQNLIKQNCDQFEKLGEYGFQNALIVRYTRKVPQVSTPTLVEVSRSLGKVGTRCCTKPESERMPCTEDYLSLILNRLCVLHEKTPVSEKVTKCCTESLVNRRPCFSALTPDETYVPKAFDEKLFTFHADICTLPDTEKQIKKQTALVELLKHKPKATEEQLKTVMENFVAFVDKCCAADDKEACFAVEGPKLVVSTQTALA

As to `COCCCNC(=O)[C@]1(Cc2ccccc2CN=[N+]=[N-])N=C(c2ccc(OCCCO)cc2)O[C@@H]1c1ccccc1N=[N+]=[N-]`, the composite z-score with Albumin (Bos taurus) amounted to 0.835; in experiment [2], 0.805; in experiment [3], 0.188; in experiment [4], 0.525; in experiment [5] it was 2.24; in experiment [6], 0.152. Also, the composite z-score is 1.34 in the experiment with Sam68 (KHDRBS1); -0.992 in experiment [7]; 1.05 in experiment [8]; 2.6 in [9]; 1.2 in [10]; 0.641 in [11]. In addition, the composite z-score in [12] is 0.927; in [13], 0.564; in [14], 0.854; in the experiment with Lefty1, -0.108; in experiment [16] it was 1.2. For the same compound, in [1], the composite Z-score was -0.217 (inactive). Moreover, the z-score was 0.398 in [15] and -6.03 (inactive) in experiment [17].
For the compound `C=CCOC(=O)[C@@H]1[C@H]2C(=O)O[C@H](c3ccccc3)[C@H](c3ccccc3)N2[C@H](c2ccc(OCCOC(=O)[C@@H]3C[C@@H]4C(=O)N[C@@H](CC(C)C)C(=O)N4[C@@H]3c3ccc(O)cc3)cc2)[C@@]12C(=O)Nc1ccc(I)cc12`, the composite z-score in the experiment with Albumin (Bos taurus) is -0.766; in [2] it was 1.3; in experiment [3] it was 0.443; in [4] it was 0.536; in experiment [5] it was 1.37; in experiment [6], 0.166. In addition, the composite z-score with Sam68 (KHDRBS1) came to 1.28; in [7] it was 1.1; in experiment [8], 1.17; in experiment [9], 1.52; in experiment [10], 1.2; in experiment [11], 0.601. Further, the composite z-score amounted to 0.666 in [12]; 1.44 in experiment [13]; 1.26 in experiment [14]; 1.44 in the experiment with Lefty1; 0.182 in [16]. Further, the composite Z-score in experiment [1] was 0.207 (inactive). Moreover, the z-score in [15] was -1.58; in experiment [17], -0.248 (inactive).
As to `COC(=O)C(CC#Cc1ccc2c(c1)[C@]1(C(=O)N2)[C@H](C(=O)N2CCCCCCC2)[C@H]2C(=O)O[C@H](c3ccccc3)[C@H](c3ccccc3)N2[C@@H]1c1ccc(OCCO)cc1)C(=O)OC`, the composite z-score in the experiment with Albumin (Bos taurus) came to 0.844; in experiment [2] it was 2.18; in [3], 1.19; in experiment [4] it was 1.12; in experiment [5] it was 5.47; in experiment [6], 0.497. Also, the composite z-score in the experiment on Sam68 (KHDRBS1) is 1.33; in experiment [7], 1.57; in [8], 1.18; in [9] it was 3.39; in experiment [10], 1.32; in experiment [11], 4.91. Further, the composite z-score in experiment [12] came out at 0.943; in experiment [13], 1.49; in experiment [14] it was 1.6; in the experiment on Lefty1, 1.79; in experiment [16], 1.77. For the same compound, the composite Z-score in [1] was 10.3 (active). The z-score is -0.949 in experiment [15] and 0.035 (inactive) in [17].
Consider `OCCCc1cc[n+](Cc2cc3c(cc2Br)OCO3)cc1`, for which the composite z-score is 0.038 with Albumin (Bos taurus); 0.0785 in experiment [2]; -0.112 in [3]; -0.213 in experiment [4]; -0.608 in [5]; 0.324 in experiment [6]. The composite z-score in the experiment with Sam68 (KHDRBS1) was -0.724; in [7], -0.418; in experiment [8], -1.9; in experiment [9], -0.874; in experiment [10] it was -1.86; in experiment [11], -0.719. The composite z-score in experiment [12] was -1.64; in [13], -0.528; in [14], -0.333; in the experiment with Lefty1, -0.903; in experiment [16], -0.77. Further, the composite Z-score in experiment [1] is -0.0354 (inactive). Moreover, the z-score in [15] is -0.0611; in experiment [17], -0.903 (inactive).
Consider `CC1CC/C=C\[C@H]2OC34C=CCN(CCN5CCOCC5)C(=O)[C@H]3N(C(CO)C(C)C)C(=O)[C@@H]4C2C(=O)O1` (stereo not given in full), for which the composite z-score is -0.466 with Albumin (Bos taurus); -0.111 in experiment [2]; -0.0837 in experiment [3]; 0.854 in experiment [4]; 0.214 in experiment [5]; 1.47 in experiment [6]. Moreover, the composite z-score is 0.889 with Sam68 (KHDRBS1); -0.571 in experiment [7]; 0.475 in experiment [8]; -0.622 in [9]; -0.033 in experiment [10]; -0.125 in [11]. For the same compound, the composite z-score in experiment [12] is -0.248; in experiment [13], -0.277; in experiment [14], -0.3; with Lefty1 it was 0.544; in experiment [16] it was -0.281. In [1], the composite Z-score is 0.769 (inactive). The z-score is 0.302 in experiment [15] and -0.723 (inactive) in [17].

The values are drawn from PubChem BioAssay.
